In the library only some 4.5% were active in any assay of this set; here they are far more common.
ALR H2O2 inh = blocks human ALR sulfhydryl oxidase activity; actives 3.8% (n = 290,000); inhibition, % (concentration not given with the values); purified ALR, DTT oxidation, H2O2 HRP-luminol luminescence; AID 485317;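 active means mean replicate inhibition above about 79%, with every replicate also reaching it, limit read from the data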
Target sequence (P55789 whole entry, looked up): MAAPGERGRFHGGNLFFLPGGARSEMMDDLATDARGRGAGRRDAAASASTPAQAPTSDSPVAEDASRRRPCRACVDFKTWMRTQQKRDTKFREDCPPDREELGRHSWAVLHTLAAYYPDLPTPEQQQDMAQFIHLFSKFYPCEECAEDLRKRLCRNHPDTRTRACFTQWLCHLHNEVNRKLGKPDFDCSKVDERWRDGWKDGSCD
Efflux pump inh = antifungal efflux pump inhibition, Nile Red retention; S. cerevisiae Candida pump triplex; inhibition, % at 10 µM; actives 0.44% (n = 330,000);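 active means plate passing quality check with inhibition over a set limit, or well fluorescence over plate mean plus 4 SD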;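 further: Nile Red retained in pooled yeast measured as flow cytometry median fluorescence; higher means more Nile Red kept so more efflux inhibition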
HDAC3 inh = inhibitors of human histone deacetylase 3. O15379. recombinant HDAC3, fluorogenic peptide/trypsin coupled, fluorescence. actives 0.15% (n = 320,000). inhibition, % at 8.3 µM. AID 2718; in the data active means inhibition above about 26%, passing the limit was not always enough
Rtt109 Vps75 = blocks Candida albicans Rtt109/Vps75 acetyltransferase activity. inhibition, % at 34.9 µM. actives 0.16% (n = 330,000). purified Rtt109/Vps75, ThioGlo CoA-SH fluorescence, 4 h. AID 540336. Q5AAJ8;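 active means inhibition of at least 50% in every replicate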
GRK2 inh = inhibitors of human GRK2 displacing RNA aptamer | bead flow cytometry, FAM-aptamer displacement from GRK2 | actives 0.59% (n = 330,000) | inhibition of aptamer binding, % at 10 µM | AID 488847 | P25098;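 active means inhibition of aptamer binding above 40%, roughly 3 SD of noise, on plates passing a quality check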;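 further: median bead fluorescence of bound FAM aptamer so fluorescent compounds give negative values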
Rce1 inhib = inhibitors of yeast Ras-converting enzyme; Q03530; yeast membranes, quenched prenylated peptide cleavage fluorescence; calls only; actives 0.27% (n = 290,000); AID 2563;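 active means fall in fluorescence gain of 50% or more versus controls, with final raw signal at or below 3038400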
A number is an active result; n = inactive; u = inconclusive; x = no result given; + = active, no number.

SMILES	ALR H2O2 inh	Efflux pump inh	HDAC3 inh	Rtt109 Vps75	GRK2 inh	Rce1 inhib
O=C(COC(=O)/C=C/c1cccc(F)c1)Nc1ccc(Cl)cn1	x	n	n	n	n	n
COC(=O)c1c2c(nc3ccccc13)CCC2	x	n	n	n	n	x
Cc1cc(NS(=O)(=O)c2ccc(NC(=O)c3oc4ccccc4c3C)cc2)no1	97.7	n	n	n	n	n
COCCN(C(=O)CSc1ccc2c(c1)OCCO2)c1c(N)n(CC(C)C)c(=O)[nH]c1=O	94	n	n	n	n	x
CN(Cc1nc2ccccc2n1C)c1ccccc1	98.7	n	n	n	n	n
COC(=O)c1c(NC(=O)/C=C/c2ccco2)sc2c1CCC2	92	n	n	n	n	n
Cc1ccc(/C=N/Nc2cccc3cccnc23)c(O)c1	n	n	n	n	n	n
Cc1oc(-c2ccccc2F)nc1CS(=O)CC(=O)NCc1ccccn1 (stereo not drawn)	99.2	n	n	n	n	n
Nc1ccc2sc(N)nc2c1	91	n	n	n	n	x
COc1cc(Cn2c(-c3ccc(O)c(OC)c3)nc3ccccc32)ccc1O	99.2	n	n	n	n	n
O=S1(=O)C[C@@H](O)[C@@H](Nc2ccc(Cl)cc2)C1	98	n	n	n	n	n
COc1cc(OC)cc(-c2nnc(SCc3cccnc3)o2)c1	n	n	n	n	n	n
O=C(Nc1ccc(SC(F)F)cc1)C1=COCCO1	99.3	n	n	n	n	n
CCOc1ccc(NS(=O)(=O)c2cc(C(=O)N(CC)CC(=O)NCc3cccs3)ccc2C)cc1	n	n	n	n	n	n
COc1cc(/C=C/C(=O)c2ccc3c(c2)OCCO3)cc(Br)c1OCC(=O)N(C)C	x	n	n	n	n	n
COCCNC(=O)C(c1ccc(F)cc1)N(Cc1ccccc1)C(=O)CCC(=O)Nc1ccccn1 (stereo not drawn)	n	n	n	n	n	n
Cc1ccc(NC(=O)CSc2nccn(-c3ccc4c(c3)OCCO4)c2=O)cc1	99	n	n	n	n	n
COc1ccc(CNc2cc(C)ccc2C)c(OC)c1OC	98	n	n	n	n	n
O=S(=O)(c1ccc(-c2csc(-c3cccnc3)n2)cc1)N1CCCC1	96.6	n	n	n	n	n
COc1ccc(/C=N/NC(=O)c2cc(C34CC5CC(CC(C5)C3)C4)[nH]n2)cc1OC	n	n	n	n	n	n
N#Cc1ccc(CN2CCN(C(=O)Cn3nc(C(N)=O)c4ccccc4c3=O)CC2)cc1	n	n	n	n	n	x
COc1ccc(C2c3[nH]c4ccccc4c3CCN2C(=O)c2ccccc2C(C)=O)c(F)c1 (stereo not drawn)	n	n	n	n	n	n
CC(Oc1cc(F)ccc1[N+](=O)[O-])C(=O)N(C)CC(=O)Nc1ccccc1C(F)(F)F (stereo not drawn)	n	n	n	n	n	n
C=CCn1c(-c2ccc(N)cc2)nc2ccccc21	94.9	n	n	n	n	u
CCOc1ccc(-c2cc(C(=O)NN)[nH]n2)cc1	98.8	n	n	n	n	n
SMILES	ALR H2O2 inh	Efflux pump inh	HDAC3 inh	Rtt109 Vps75	GRK2 inh	Rce1 inhib
O=C(OC(c1ccc(NS(=O)(=O)c2ccccc2)cc1)(C(F)(F)F)C(F)(F)F)c1ccccc1	n	n	33.6	n	n	n
C[C@@H](C(=O)CC(=O)OC(C)(C)C)[C@@H](O)c1ccccc1	n	n	n	n	n	n
Cc1ccc(-c2nc(CS(=O)CC(=O)NCc3ccccn3)c(C)o2)cc1 (stereo not drawn)	99.6	n	n	n	n	n
O=C(O)c1ccc(-n2c(O)c(C=C3N=c4ccccc4=N3)sc2=S)cc1	99	n	n	n	n	n
CCN(CC)c1ccc2c(C)c(CO)c(=O)oc2c1	99.3	n	n	n	n	n
N/C(=N\OC(=O)/C=C/c1ccccc1)c1cccnc1	n	n	n	n	n	n
CN(C)c1ccc(NS(=O)(=O)c2cc(Cl)ccc2Cl)cc1	99	n	n	n	n	n
CC1CCCC(C)N1C(=O)COC(=O)C1CCN(S(=O)(=O)c2ccc3c(c2)OCCO3)CC1 (stereo not drawn)	x	n	x	n	n	n
NS(=O)(=O)c1ccc(N/N=C/c2cn(-c3ccccc3)nc2-c2cccs2)cc1	x	n	x	n	n	+

Screening data: PubChem, several laboratories
